Compound activity from PubChem BioAssay.
DAX1 inh-1 = DAX1 (NR0B1) inhibition, primary screen. 1.1% of 370,000 active. HEK293T StAR-luciferase reporter, SF-1/DAX-1 repression relief. inhibition, % at 6.8 µM. AID 652010;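 active = inhibition above the mean over all tested compounds plus 3 SD, cut at about 3.6% in these data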;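 note: higher inhibition means more luminescence from relief of DAX-1 repression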
hcDAF12 agonist = activates DAF-12 receptor from parasite H. contortus. AID 652067. 1.4% of 370,000 active. HEK293 hcDAF-12 lit1-tk-luc reporter, luminescence; 0% DMSO, 100% Δ7-dafachronic acid. activation, % at 6.8 µM;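 active = activation above the mean of all tested compounds plus 3 SD, cut at about 5.5% in these data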
hgDAF12 agonist = activates the H. glycines DAF-12 receptor ligand-binding domain | AID 687014 | 1.8% of 370,000 active | HEK293 GAL4-hgDAF12 UAS-luciferase reporter, agonist luminescence; normalized to butyrate control | activation, % at 6.8 µM;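 active = activation above a cutoff set at the mean of all screened compounds plus 3 SD, cut at about 10% in these data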
DAX1 inh-2 = NR0B1 (DAX1) inhibition. HEK293 Gal4-DAX1 luciferase reporter, luminescence. AID 504766. inhibition, % at 6.75 µM. P51843. 0.99% of 340,000 active;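 active = inhibition above the mean over all tested compounds plus 3 SD, cut at about 4.2% in these data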;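 note: inhibition shows as a rise in luminescence from relieved DAX1 repression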
Target sequence (P51843 207-470 limits assumed): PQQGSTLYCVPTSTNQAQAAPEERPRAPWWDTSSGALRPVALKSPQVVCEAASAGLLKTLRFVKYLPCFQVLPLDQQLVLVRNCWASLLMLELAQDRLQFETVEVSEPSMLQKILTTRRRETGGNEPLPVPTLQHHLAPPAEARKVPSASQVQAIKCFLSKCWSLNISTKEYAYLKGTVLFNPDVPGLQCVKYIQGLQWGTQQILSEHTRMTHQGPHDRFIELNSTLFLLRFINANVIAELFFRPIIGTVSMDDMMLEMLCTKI
ssDAF12 agonist = S. stercoralis DAF-12 activation, primary screen. HEK293 ssDAF-12/GRIP1 lit1-tk-luc reporter, luminescence; % of 3 µM dafachronic acid response. activation, % at 6.8 µM. 1% of 370,000 active. AID 652126;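 active = activation above the mean over all tested compounds plus 3 SD, cut at about 0.9% in these data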
LXRb hcDAF ctr = activates human LXR-beta, counter-screen for hcDAF-12 agonists; activation, % at 6.8 µM; 3,400 tested, under 10 active; shares compounds with hcDAF12 agonist; HEK293 Gal4-LXR tk-luc reporter, luminescence, 24 h; normalized: DMSO 0%, positive control 100%; AID 743027;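 active = mean percent activation of the reporter above a cutoff set as the average over tested compounds plus their standard deviation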
Target sequence (P55055 whole entry, looked up, the tested form may be a part): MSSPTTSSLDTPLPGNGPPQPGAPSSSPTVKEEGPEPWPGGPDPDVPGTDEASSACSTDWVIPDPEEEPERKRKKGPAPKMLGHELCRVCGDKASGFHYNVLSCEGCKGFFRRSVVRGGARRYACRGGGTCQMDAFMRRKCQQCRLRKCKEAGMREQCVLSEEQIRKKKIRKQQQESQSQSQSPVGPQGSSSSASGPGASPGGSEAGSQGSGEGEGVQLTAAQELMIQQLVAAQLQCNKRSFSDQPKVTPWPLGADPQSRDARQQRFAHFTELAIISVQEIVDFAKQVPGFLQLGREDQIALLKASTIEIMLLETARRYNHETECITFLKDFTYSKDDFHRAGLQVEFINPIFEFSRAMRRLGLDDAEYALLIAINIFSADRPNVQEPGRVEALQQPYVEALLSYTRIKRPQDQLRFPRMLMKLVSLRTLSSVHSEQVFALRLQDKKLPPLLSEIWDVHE
hcDAF12 conf = hcDAF-12 agonism, confirmation assay; shares compounds with hcDAF12 agonist; HEK293 hcDAF-12 lit1-tk-luc reporter, luminescence; % of Δ7-dafachronic acid response; activation, % at 6.8 µM; 61% of 3,400 active; AID 743032;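 active = mean activation across triplicate tests above the threshold derived from the earlier primary screen, cut at about 5.5% in these data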
Numbers stand for hits; 0 = inactive; - = no result given. Only some compounds are listed: those with a hit (about 4.1% of all), similar ones and a draw of the others.

SMILES | DAX1 inh-1 | hcDAF12 agonist | hgDAF12 agonist | DAX1 inh-2 | ssDAF12 agonist | LXRb hcDAF ctr | hcDAF12 conf
CCOc1ccc(-n2c(SC/C=C/c3ccccc3)nnc2-c2cccs2)cc1 | 0 | 0 | 0 | - | 0 | - | -
C[C@H]1CCCN1c1ccc2c(c1)OCCCN(C1CC1)S2(=O)=O | 0 | 0 | 0 | - | 0 | - | -
O=C(Nc1cc(S(=O)(=O)N2CCOCC2)ccc1N1CCCC1)c1cc2c(s1)CCCC2 | - | 0 | 0 | - | 0 | - | -
COc1ccc(NC(=O)C(CCCCNC(=O)OC(C)(C)C)NC2(C(=O)NCCc3c[nH]c4ccccc34)CCCCC2)cc1 (stereo not given) | - | 0 | 0 | - | 0 | - | -
Clc1ccccc1-c1nc(-c2ccc(Br)o2)no1 | 0 | 15.1 | 21.5 | 5.6 | 3.5 | 0 | 17.6
CCCCNC(=O)C[C@H]1C[C@@]2(C(=O)OC)C(=C[C@H](C(C)C)O[C@@H]2C2CC2)N(Cc2ccco2)C1=O | 0 | 0 | 0 | - | 0 | - | -
Cc1ccc(-n2c(C(C)C)nc3oc4ccccc4c(=O)c3c2=O)cc1 | 0 | 11.9 | 11.8 | 6.0 | 2.9 | 0 | 12.9
O=C(C1CCN(c2ncnc3c2sc2cccc(F)c23)CC1)N1CCN(Cc2ccccc2)CC1 | 0 | 0 | 0 | - | 0 | - | -
C[C@@H]1CCN(C2CC2)S(=O)(=O)c2c(cccc2N2CCC[C@H]2CO)O1 | 0 | 0 | 0 | - | 0 | - | -
O=C(NC1CCCCN(Cc2ccc(Cl)cc2)C1=O)c1ccc(Cl)cc1Cl (stereo not given) | 0 | 0 | 0 | - | 0 | - | -
COc1ccc(-c2nc3ccccc3c(=O)n2CCOc2ccccc2C)cc1 | 0 | 6.6 | 0 | 6.9 | 0 | 0 | 0
Cc1cnc(NC(=O)c2cc3c(s2)CCCC3)s1 | 0 | 9.0 | 0 | 0 | 0 | 0 | 7.0
Cc1cc(C)c2c(N)c3cccc(C)c3nc2n1 | 0 | 10.1 | 0 | 0 | 1.7 | 0 | 31.3
Cc1ccc(O)c(C(C)c2c[nH]c3ccccc23)c1 (stereo not given) | 0 | 0 | 0 | - | 0 | - | -
O=C(O)[C@@H]1Cc2c([nH]c3ccccc23)C2CCC(=O)N21 (stereo not given in full) | 0 | 7.6 | 0 | 0 | 1.6 | 0 | 0
O=C1C=C(Nc2ccccc2)C(=O)c2ccccc21 | 0 | 7.6 | 0 | 0 | 0 | 0 | 7.0
O=C(NC1CCCCC1)c1ccc2c(c1)OCO2 | 0 | 8.3 | 0 | 0 | 0 | 0 | 0
Cc1ccc(NC(=O)C2Oc3ccccc3OC2C)cc1 (stereo not given) | 0 | 9.1 | 0 | 0 | 0 | 0 | 6.9
O=C(NCCc1ccccc1)O[C@H]1CC[C@@]23CCCN2C(=O)CCC[C@H]3C1 | - | 0 | 0 | - | 0 | - | -
O=C(NCCc1c[nH]c2ccccc12)OCc1cn(Cc2cccc(C(F)(F)F)c2)nn1 | 0 | 0 | 0 | - | 0 | - | -
O=[N+]([O-])c1ccccc1S(=O)(=O)N1CCC(c2cn3ccccc3n2)CC1 | 0 | 0 | 0 | - | 0 | - | -
CN(Cc1ccccc1)C(=O)OCc1cn(Cc2cc(F)ccc2F)nn1 | 0 | 0 | 0 | - | 0 | - | -
COC(=O)[C@]12C[C@H](CC(=O)NCc3cccc(C(F)(F)F)c3)C(=O)N(Cc3ccc4c(c3)OCO4)C1=C[C@H](C(C)(C)C)O[C@@H]2C | 0 | 0 | 0 | - | 0 | - | -
Cc1cc2nc(-c3ccc(Cl)cc3)c(Cc3ccsc3)n2c(C)c1Br | 0 | 6.8 | 0 | - | 0.9 | 0 | 0
CC1CCC2(CC1)CCC2NCc1ccc(Cl)c(Cl)c1 (stereo not given) | - | 0 | 0 | - | 0 | - | -
SMILES | DAX1 inh-1 | hcDAF12 agonist | hgDAF12 agonist | DAX1 inh-2 | ssDAF12 agonist | LXRb hcDAF ctr | hcDAF12 conf
Fc1cccc(CNC(=S)OC2CCC23CCC(c2ccccc2)CC3)c1 (stereo not given) | 0 | 0 | 0 | - | 0 | - | -
CCOc1cc(/C=N\NC(=O)c2c(C)nc3ccccn23)ccc1O | 0 | 8.0 | 0 | 0 | 0 | 0 | 0
Cc1ccnc2ccc(-c3nc4ccccc4o3)cc12 | 0 | 7.8 | 12.9 | 0 | 1.0 | 0 | 12.0
COc1ccc(Cl)cc1C(=O)O/N=C(\N)c1ccccn1 | 0 | 7.1 | 0 | 0 | 0 | 0 | 0
COC(=O)[C@]12C[C@H](CC(=O)NCC34CC5CC(CC(C5)C3)C4)C(=O)N(CCC3=CCCCC3)C1=C[C@H](C1CCCC1)O[C@@H]2C | 0 | 0 | 0 | - | 0 | - | -
Fc1ccccc1CSc1ncnc2c1ncn2C1CCCO1 (stereo not given) | 0 | 0 | 0 | 0 | 0 | - | -
O=C(Nc1ccccc1N1CCCC1)c1cc2ccccc2o1 | 0 | 7.5 | 12 | 0 | 1.9 | 0 | 6.7
O=C1CCOc2cc(OCc3ccccc3)ccc21 | 0 | 9.2 | 12 | 0 | 0 | 0 | 6.2
CCNC(=O)N1C[C@H]2CON(C)[C@H]2C[C@H]1c1ccc(N2CCCCC2)cc1 | 0 | 0 | 0 | - | 0 | - | -
Cc1ccc(CN2CCCCC(NC(=O)Nc3ccccc3)C2=O)cc1 (stereo not given) | 0 | 0 | 0 | - | 0 | - | -
N/C(=N\OC(=O)COc1ccc(Br)cc1Cl)c1ccccn1 | 4.2 | 9.8 | 0 | 0 | 0 | 0 | 7.6
c1ccc(-c2nc(-c3cccnc3)cs2)cc1 | 0 | 0 | 0 | 0 | 0 | - | -
CCCCCCSc1ccc(-c2nc3ccccn3c2NCCCC)cc1 | 0 | 0 | 0 | 0 | 0 | - | -
COc1ccccc1N1C(=O)CC(N(O)c2ccccc2)C1=O (stereo not given) | 0 | 6.7 | 0 | 0 | 0 | 0 | 0
O=C(CSCC(=O)N1CCCCC1)Nc1nc(-c2cccs2)cs1 | 0 | 9.1 | 0 | 0 | 0 | 0 | 6.0
COc1ccccc1-c1nnc(-c2ccc(C)cc2)o1 | 0 | 8.0 | 11.5 | 8.4 | 0 | 0 | 8.5
O=C(/C=C(\Nc1ccccc1)c1ccccc1)c1ccccc1 | 0 | 0 | 0 | - | 0 | - | -
COc1ccc(/C(N)=N/OC(=O)Cc2cccs2)cc1OC | 0 | 14 | 0 | 0 | 0 | 0 | 0
Oc1[nH]c2ccccc2c1N=Nc1ccccc1 | 0 | 13 | 0 | 0 | 0 | 0 | 14
O=C(Nc1cccnc1Cl)c1cc2ccccc2o1 | 0 | 9.3 | 12 | 4.2 | 2.8 | 0 | 0
Cc1ccc(NC(=O)C2COc3ccccc3O2)cc1 (stereo not given) | 0 | 6.6 | 12.0 | 0 | 0 | 0 | 7.7
O=C(Nc1ccc(C(F)(F)F)cc1)OC1CCC12CCC(c1ccccc1)CC2 (stereo not given) | 0 | 0 | 0 | - | 0 | - | -
O=[N+]([O-])c1ccccc1-c1ccc(C(=S)N2CCCCC2)o1 | 0 | 6.8 | 0 | 0 | 0 | 0 | 7.0
O=C(Nc1ccccc1)C(=O)Nc1cccnc1 | 0 | 9.3 | 0 | 0 | 0 | 0 | 0
COC(=O)C1CN(Cc2cn(Cc3ccc(Cl)cc3)nn2)CCS(=O)(=O)N1Cc1ccccc1 (stereo not given) | 0 | 0 | 0 | - | 0 | - | -
Nc1cc2c(cc1N)-c1ccccc1C2 | 3.8 | 6.7 | 0 | 0 | 0 | 0 | 0
COc1ccc(OC)c(-c2nnc(SCC(=O)N3CCOCC3)o2)c1 | 0 | 0 | 0 | 0 | 0 | - | -
Nc1nc2ccc(C(=O)Nc3ccccc3)cc2s1 | 0 | 11.4 | 11.4 | 0 | 1.9 | 0 | 7.7
